Measurements taken from PubChem BioAssay AID1345085 (National Center for Advancing Translational Sciences (NCATS), 2018).
Records with an inconclusive call do not appear. Values without a mark were called inactive. The source made the active and inactive calls. Calls come from the whole dose curve; as a rule, active = well fitted cell-killing curve with a large enough effect; inconclusive = small, poorly fitted or top-dose-only effect, or effect the other way; inactive = no such curve, though single readings can be large or run the other way.
% is set by controls: 0 for no effect and ±100 for the full control effect; potency is the fitted concentration of half-maximal effect.
Note: nearly all actives have a fitted effect of over 55% in size.

These compounds were tested on CAOV3 (assay: Confirmatory qHTS for gynecologic anti-cancer compounds from libraries of approved drugs and bioactive compounds). Conditions: gynecologic cancer cell panel viability, ATPlite luminescence, 48 h; series mostly up to 57.6 µM; activity change, negative = viability loss: at the top concentration.
Method in brief: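 IC50 values derive from an ATPlite ATP-content luminescence assay following 48 h treatment at 37 C. Each compound ran as an 11-concentration, threefold series (57.5 uM to 0.977 nM); HEK 293T served as control line for selectivity index.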
For `CN1CCN(c2cccc(Nc3nc4c(-c5ccc(S(C)(=O)=O)cc5)cccn4n3)c2)CC1`, the Potency was 27.3 µM (active). Work on `Cc1cnc(CNC(=O)c2c(=O)c3ccc(N4CCCN(C)CC4)nc3n3c2sc2ccccc23)cn1` yielded an activity change, negative = viability loss of 22.5% [at 10.7 µM]. In the case of `CN(C)C1CCN(C(=O)c2ccc(NC(=O)Nc3nc(N4CCOCC4)nc(N4CCOCC4)n3)cc2)CC1`, the Potency is reported as 0.611 µM (active). `COc1ccc(-c2ccc3c(N4CCOCC4C)nc(N4CCOCC4C)nc3n2)cc1CO` (centres undefined) was tested, and the “activity change, negative = viability loss” value was -2.81%. `COc1cc(N2CCC(N)CC2)ccc1Nc1ncc(Cl)c(-c2c[nH]c3ccccc23)n1` was tested, and the Potency was 3.43 µM (active). `COCCOc1ccc2c(c1)ncn2-c1ccc2cccc(N3CCC(N)CC3)c2n1` was tested, and the “activity change, negative = viability loss” value was -10.6%. In the case of `COC(C(=O)N1Cc2[nH]nc(NC(=O)c3ccc(N4CCN(C)CC4)cc3)c2C1)c1ccccc1` (centres undefined), the Potency is reported as 1.53 µM (active). With `COc1cc(Nc2c(C#N)cnc3cc(OCCCN4CCN(C)CC4)c(OC)cc23)c(Cl)cc1Cl` the Potency was 27.3 µM (active). In the case of `Cc1cc(Nc2cc(N3CCN(C)CC3)nc(/C=C/c3ccccc3)n2)n[nH]1`, the Potency is reported as 7.69 µM (active). In the case of `CCc1nc(C(N)=O)c(Nc2ccc(N3CCC(N4CCN(C)CC4)CC3)c(OC)c2)nc1NC1CCOCC1`, the Potency is reported as 6.72 µM (active). With `COc1cc2c(NC3CCN(C(C)C)CC3)nc(C3CCCCC3)nc2cc1OCCCN1CCCC1` the Potency was 8.63 µM (active). In the case of `CN(C)CC/C=C1\c2ccccc2COc2ccccc21`, the “activity change, negative = viability loss” value is reported as -7.48%. In the case of `Cc1ccc(-n2[nH]c(C)c(N=Nc3cccc(-c4cccc(C(=O)O)c4)c3O)c2=O)cc1C`, the Potency is reported as 27.3 µM (active). In the case of `CS(=O)(=O)c1ccc(C(=O)Nc2ccc(Cl)c(-c3ccccn3)c2)c(Cl)c1`, the “activity change, negative = viability loss” value is reported as 25.6%. In the case of `COC(C)(C)CCn1nc(Nc2c(C)cccc2C)c2cnc(Nc3ccc(OCCN4CCCC4)c(F)c3)nc21`, the Potency is reported as 21.7 µM (active). For `Cc1ccc(C(=O)N(CCCN)C(c2nc3cc(Cl)ccc3c(=O)n2Cc2ccccc2)C(C)C)cc1` (centres undefined), the Potency was 17.2 µM (active). `Nc1ccccc1NC(=O)c1ccc(CNc2nccc(-c3cccnc3)n2)cc1` was tested, and the Potency was 2.73 µM (active). For `CCOc1cc2ncc(C#N)c(Nc3ccc(F)c(Cl)c3)c2cc1NC(=O)/C=C/CN(C)C`, the Potency was 19.3 µM (active). For `O=C(c1ccc(F)c(F)c1Nc1ccc(I)cc1F)N1CC(O)([C@@H]2CCCCN2)C1`, the Potency was 27.3 µM (active). In the case of `CCc1c2c(nc3ccc(OC(=O)N4CCC(N5CCCCC5)CC4)cc13)-c1cc3c(c(=O)n1C2)COC(=O)[C@]3(O)CC`, the Potency is reported as 19.3 µM (active). In the case of `COc1cccc2c1C(=O)c1c(O)c3c(c(O)c1C2=O)C[C@@](O)(C(=O)CO)C[C@@H]3O[C@H]1C[C@H](N)[C@H](O[C@@H]2CCCCO2)[C@H](C)O1`, the Potency is reported as 9.68 µM (active). With `CCN(CC)CCOc1ccc(/C(=C(\Cl)c2ccccc2)c2ccccc2)cc1` the Potency was 100 µM (active). With `Cn1cc(-c2ccc3ncc(Cc4ccc5ncccc5c4)n3n2)cn1` the “activity change, negative = viability loss” value was -0.803%. For `CN(C)C(CCOc1cccc2ccccc12)c1ccccc1` (centres undefined), the Potency was 30.6 µM (active). `Cc1ccccc1C(OCCN(C)C)c1ccccc1` (centres undefined) was tested, and the “activity change, negative = viability loss” value was 8.74%. With `COc1c(C)c2c(c(O)c1C/C=C(\C)CCC(=O)O)C(=O)OC2` the “activity change, negative = viability loss” value was -18.3%. `COc1ccc(-c2cc3nccn3c(Nc3ncccc3C(N)=O)n2)cc1OC` was tested, and the “activity change, negative = viability loss” value was -6.41%. With `Cn1c(=O)c(-c2c(Cl)cccc2Cl)cc2cnc(Nc3cccc(C(=O)O)c3)nc21` the Potency was 2.73 µM (active). With `Cc1c(C)n(Cc2ccc(-c3ccccc3C(=O)O)cc2)c2ccc(C(=O)N[C@@H](C)c3ccc([N+](=O)[O-])cc3)cc12` the “activity change, negative = viability loss” value was 11.8%. `COc1cccc2c1C(=O)c1c(O)c3c(c(O)c1C2=O)C[C@@](O)(C(=O)CO)C[C@@H]3O[C@H]1C[C@H](N)[C@H](O)[C@H](C)O1` was tested, and the Potency was 2.43 µM (active). With `CCN1CCN(Cc2ccc(Nc3ncc(F)c(-c4cc(F)c5nc(C)n(C(C)C)c5c4)n3)nc2)CC1` the “activity change, negative = viability loss” value was -8.37%. With `Cc1ccc(C(=O)Nc2ccc(CN3CCN(C)CC3)c(C(F)(F)F)c2)cc1C#Cc1cnc2cccnn12` the Potency was 19.3 µM (active). With `CCOc1ccc(Nc2nc(-c3c(C)nc4ccccn34)cs2)cc1` the “activity change, negative = viability loss” value was -9.28%. `CCc1cccc(CC)c1NC(=O)N1Cc2[nH]nc(NC(=O)c3ccc(N4CCN(C)CC4)cc3)c2C1` was tested, and the Potency was 2.43 µM (active).
